Assay results from PubChem BioAssay (NCI).
The panel holds about 83,000 compounds, 20% with a hit somewhere; the sample as a whole holds those more often.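 Note: values are percent growth. 100 is the growth of untreated cells, values between 100 and 0 indicate rising inhibition; between -100 and 0 indicates cell death.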 Unmarked numbers belong to inactive results. Calls of active or inactive are those of the source. Rule for the calls: active = growth percent below 10; inactive = the rest.

What was measured:
Test in all cases: NCI-60 one-dose screen, 48 h (100 = growth as untreated, 0 = no growth, -100 = all killed)
Details in all cases: 10 µM unless noted
NCI-H23 lung = test system: NCI-H23 lung
NCI-H226 lung = test system: NCI-H226 lung
NCI-H322M lung = test system: NCI-H322M lung
HOP-62 NSCLC = test system: HOP-62 NSCLC
NCI-H460 lung = test system: NCI-H460 lung
HOP-92 NSCLC = test system: HOP-92 NSCLC
NCI-H522 lung = test system: NCI-H522 lung
A549/ATCC NSCLC = test system: A549/ATCC NSCLC
786-0 renal = test system: 786-0 renal
COLO 205 colon = test system: COLO 205 colon
DU-145 prostate = test system: DU-145 prostate
K-562 leukemia = test system: K-562 leukemia
MALME-3M melanoma = test system: MALME-3M melanoma
MDA-MB-231 breast = test system: MDA-MB-231 breast
RXF 393 renal = test system: RXF 393 renal
SF-268 CNS = test system: SF-268 CNS
SF-295 CNS = test system: SF-295 CNS
SF-539 CNS = test system: SF-539 CNS
UACC-257 melanoma = test system: UACC-257 melanoma
M14 melanoma = test system: M14 melanoma

Row | Compound | growth (NCI-H23 lung) | growth (NCI-H226 lung) | growth (NCI-H322M lung) | growth (HOP-62 NSCLC) | growth (NCI-H460 lung) | growth (HOP-92 NSCLC) | growth (NCI-H522 lung) | growth (A549/ATCC NSCLC) | growth (786-0 renal) | growth (COLO 205 colon) | growth (DU-145 prostate) | growth (K-562 leukemia) | growth (MALME-3M melanoma) | growth (MDA-MB-231 breast) | growth (RXF 393 renal) | growth (SF-268 CNS) | growth (SF-295 CNS) | growth (SF-539 CNS) | growth (UACC-257 melanoma) | growth (M14 melanoma)
1 | O=[N+]([O-])c1cc([N+](=O)[O-])c(NN=C(c2ccc(O)cc2)c2ccc(O)cc2)cc1Cl | -72.9% (active) | -28% (active) | 9.47% (active) | -91.2% (active) | -6.95% (active) | -69.6% (active) | -55.1% (active) | -71.2% (active) | -89% (active) | 25.6% | -77.9% (active) | 101% | -51.6% (active) | -70.4% (active) | -76.5% (active) | -91.8% (active) | 104% | -51.9% (active) | -79.9% (active) | -86.8% (active)
2 | O=C(Nc1ccc(Nc2ccncc2)cc1)c1ccc([N+](=O)[O-])cc1 | 81% | 91.1% | 90.4% | 61.7% | 77.5% | 51.1% | 52.6% | 72.4% | 56.7% | -50.3% (active) | 68.7% | 19.5% | 59.1% | 93.5% | 91.6% | 91.9% | 79.6% | 88.8% | 96.9% | –
3 | C=C(C)[C@@H]1CC[C@]2(c3ncc(C)o3)CC[C@]3(C)[C@H](CC[C@@H]4[C@@](C)(CCC#N)[C@H](C(=C)C)CC[C@]43C)[C@@H]12 | -68.1% [100 µM] (active) | -55.2% [100 µM] (active) | -83.5% [100 µM] (active) | -86.1% [100 µM] (active) | -71.4% [100 µM] (active) | -85.7% [100 µM] (active) | -85.4% [100 µM] (active) | -84.8% [100 µM] (active) | -85.6% [100 µM] (active) | -82% [100 µM] (active) | -76.4% [100 µM] (active) | 4.09% [100 µM] (active) | -87.5% [100 µM] (active) | -96.1% [100 µM] (active) | -83.6% [100 µM] (active) | -66.2% [100 µM] (active) | -81.7% [100 µM] (active) | -94.3% [100 µM] (active) | -80.5% [100 µM] (active) | –
4 | CCCC[C@@H](C=O)NC(=O)[C@H](CC(C)C)NC(=O)[C@H](CC(C)C)NC(=O)OCc1ccccc1 | -17.1% (active) | -54.1% (active) | 15.1% | 11.8% | 0.451% (active) | -35.2% (active) | -0.189% (active) | 71.3% | -10% (active) | -3.03% (active) | -38.2% (active) | 0.815% (active) | -33% (active) | -32.3% (active) | -63.7% (active) | -11.9% (active) | -12% (active) | -45.7% (active) | 12.4% | –
5 | COc1cc(Cl)cc(-c2nn(C(=O)NS(=O)(=O)c3ccccc3)cc2-c2ccncc2)c1 | 90.4% | 69.3% | 96% | 68.6% | 107% | 47.7% | 82.5% | 78.5% | 70.9% | 69.7% | 82.5% | 86.3% | 96.4% | 62.6% | 79.2% | 81.1% | 97.9% | 48.2% | 110% | –
6 | COc1cc(NCc2ccccc2O)c2ncccc2c1 | 97.7% | 104% | 90.7% | 83.5% | 97.3% | 81.1% | 88.3% | 110% | 69.5% | 96.9% | 112% | 97.3% | 92.9% | 91.3% | 100% | 110% | 129% | 86% | 109% | –
7 | CC[C@@](C)(NC(=O)[C@H](C)NC(=O)CCNC(=O)C(C)(C)NC(=O)[C@H](C)NC(=O)[C@@H]1CCCN1C(=O)[C@@](C)(CC)NC(=O)[C@H](Cc1ccccc1)NC(=O)C1CCCN1C(=O)C(C)(C)NC(=O)C1CCCN1C(=O)C(C)(C)NC(C)=O)C(=O)NCCC(=O)N[C@@H](CC(C)C)C(=O)NC(C)(C)C(=O)NCCC(=O)N[C@@H](CC(C)C)C(=O)NC(C)(C)C(=O)NC(C)(C)C(=O)N[C@@H](CC(C)C)C(=O)NCCC(=O)NCO (some centres undefined) | -89.5% (active) | -97% (active) | -87.9% (active) | -92% (active) | -78.1% (active) | -94.7% (active) | -84.2% (active) | -81.3% (active) | -94.6% (active) | -87.9% (active) | -100% (active) | -60.9% (active) | -84.9% (active) | -88.5% (active) | -97.5% (active) | -96.8% (active) | -98.6% (active) | -90% (active) | -95.2% (active) | –
